About 83,000 compounds went through this panel and 20% of them were active in at least one assay; those are over-represented in the sample as a whole.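 Values shown are percent growth following 48 h exposure of cells in 96-well plates to a single concentration of compound; below 10 was considered active.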 Unmarked numbers belong to inactive results. Calls of active or inactive are those of the source.

What all share (assay): NCI-60 one-dose screen, 48 h (100 = growth as untreated, 0 = no growth, -100 = all killed)
The test system of one assay is HT29 colon. The settings on record: 10 µM unless noted.
The test system of a further assay is SNB-75 CNS. The following applies: 10 µM unless noted.
The next assay has as its system SNB-19 CNS. The following applies: 10 µM unless noted.
Another assay has as its system U251 CNS. The settings on record: 10 µM unless noted.
The next assay relates to PC-3 prostate. The following applies: 10 µM unless noted.
The subject of another assay is SK-MEL-5 melanoma. The settings on record: 10 µM unless noted.
Another assay concerns UACC-62 melanoma. The settings on record: 10 µM unless noted.
In a further assay the test system is LOX IMVI melanoma. The settings on record: 10 µM unless noted.
A further assay concerns SK-MEL-28 melanoma. The settings on record: 10 µM.
Another assay deals with SK-MEL-2 melanoma. The following applies: 10 µM unless noted.
A further assay has as its system SN12C renal. The settings on record: 10 µM unless noted.
The test system of the next assay is UO-31 renal. The following applies: 10 µM unless noted.
The next assay deals with TK-10 renal. The settings on record: 10 µM unless noted.
For another assay, the system named is ACHN renal. The following applies: 10 µM unless noted.
The test system of another assay is CAKI-1 renal. The following applies: 10 µM unless noted.
The test system of a further assay is A498 renal. The settings on record: 10 µM unless noted.
The subject of a further assay is CCRF-CEM leukemia. The settings on record: 10 µM unless noted.
Another assay deals with MOLT-4 leukemia. The settings on record: 10 µM unless noted.
A further assay deals with SR leukemia. The settings on record: 10 µM unless noted.
The test system of the next assay is EKVX NSCLC. The following applies: 10 µM unless noted.

On to `O=S1(=O)CCN(Cc2ccccc2)CC1`, for which the growth was 103% in the assay with HT29 colon; 111% in the assay on SNB-75 CNS; 92% in the assay on SNB-19 CNS; 104% in the assay on U251 CNS; 101% in the assay with PC-3 prostate; 96.5% in the assay with SK-MEL-5 melanoma. The growth in the assay on UACC-62 melanoma is 106%; in the assay on LOX IMVI melanoma, 98.3%; in the assay on SK-MEL-28 melanoma it was 102%; with SK-MEL-2 melanoma it was 119%; in the assay with SN12C renal, 101%; in the assay on UO-31 renal, 103%. Moreover, the growth with TK-10 renal was 94.3%; in the assay with ACHN renal it was 97%; with CAKI-1 renal, 89.1%; with A498 renal, 75.9%; in the assay with CCRF-CEM leukemia, 98.1%; with MOLT-4 leukemia, 105%. The growth with SR leukemia is 87.3%.
As to `Cn1c(/C=C(\C#N)c2ccccc2)nc2c(N3CCOCC3)nc(Cl)nc21`, the growth in the assay with HT29 colon was -54.6% (active); in the assay with SNB-75 CNS, -94.9% (active); in the assay with SNB-19 CNS, 56.9%; in the assay on U251 CNS, 3.21% (active); with PC-3 prostate, -62.3% (active); in the assay on SK-MEL-5 melanoma it was -53.8% (active). Moreover, the growth with UACC-62 melanoma was -86.1% (active); in the assay on LOX IMVI melanoma, -87.9% (active); in the assay on SK-MEL-28 melanoma, -78.6% (active); in the assay on SK-MEL-2 melanoma, -34.4% (active); in the assay with SN12C renal it was -58.6% (active); in the assay with UO-31 renal, -100% (active). Also, the growth was -63.6% (active) in the assay with TK-10 renal; -96.2% (active) in the assay on ACHN renal; -96.9% (active) in the assay on CAKI-1 renal; 2.31% (active) in the assay with A498 renal; 2.94% (active) with CCRF-CEM leukemia; -12.4% (active) in the assay on MOLT-4 leukemia. Also, the growth with SR leukemia was 10.7%.
In the case of `CN(CCc1ccccc1)C(=S)N(C(=O)c1ccc([N+](=O)[O-])cc1)c1ccc(Cl)cc1`, the growth is 92.7% with HT29 colon; 97.2% with SNB-75 CNS; 101% in the assay with SNB-19 CNS; 90.4% with U251 CNS; 77.5% with PC-3 prostate; 98.3% with SK-MEL-5 melanoma. In addition, the growth in the assay on UACC-62 melanoma is 92%; with LOX IMVI melanoma, 61.3%; in the assay with SK-MEL-28 melanoma, 95.2%; in the assay on SK-MEL-2 melanoma it was 87.9%; with SN12C renal it was 89%; in the assay on UO-31 renal, 76.8%. Moreover, the growth is 76% in the assay with TK-10 renal; 106% with ACHN renal; 85.5% in the assay with CAKI-1 renal; 93.4% in the assay on A498 renal; 39.6% in the assay on CCRF-CEM leukemia; 43.1% in the assay with MOLT-4 leukemia. In addition, the growth in the assay on SR leukemia is 25%.
Take `COc1ccc(CCN2CCC(CN(C)Cc3cnn(-c4ccccc4)c3)CC2)cc1`: the growth was 33.5% in the assay with HT29 colon; 59.9% with SNB-75 CNS; 29.4% with SNB-19 CNS; 9.09% (active) in the assay with U251 CNS; 34% in the assay with PC-3 prostate; 18.9% with SK-MEL-5 melanoma. The growth is -14.2% (active) in the assay on UACC-62 melanoma; 2.01% (active) with LOX IMVI melanoma; 33.4% with SK-MEL-28 melanoma; 37.3% with SK-MEL-2 melanoma; 23.7% with SN12C renal; 12.7% in the assay with UO-31 renal. Also, the growth in the assay with TK-10 renal was 45.5%; in the assay with ACHN renal it was 21.3%; in the assay with CAKI-1 renal, 15.7%; in the assay with A498 renal it was 42.9%; in the assay with CCRF-CEM leukemia, 0.563% (active); with MOLT-4 leukemia, 3.15% (active).
Turning to `Nc1ccc(-n2c(=O)oc3ccc(Cl)cc3c2=O)c(Cl)c1`, the growth was 3.86% (active) in the assay with HT29 colon; -41.3% (active) in the assay on SNB-75 CNS; 16.2% in the assay on SNB-19 CNS; -8.77% (active) with U251 CNS; 2.14% (active) in the assay with PC-3 prostate; -83.9% (active) in the assay on SK-MEL-5 melanoma. The growth is -34.9% (active) with UACC-62 melanoma; 0.455% (active) in the assay with LOX IMVI melanoma; -10.6% (active) in the assay on SK-MEL-28 melanoma; -31.6% (active) with SK-MEL-2 melanoma; 4.42% (active) in the assay with EKVX NSCLC; -0.532% (active) in the assay with SN12C renal. Also, the growth in the assay on TK-10 renal is 8.25% (active); in the assay with ACHN renal it was 5.28% (active); in the assay with CAKI-1 renal it was -21.5% (active); with CCRF-CEM leukemia, 0.0077% (active); in the assay on MOLT-4 leukemia, -33.5% (active).
On to `COc1cc(C(C)n2cc(-c3ccccc3)nn2)ccc1OC1CCCC1` (configuration not stated), for which the growth is 82.4% with HT29 colon; 75.5% in the assay with SNB-75 CNS; 79.2% in the assay with SNB-19 CNS; 79% with U251 CNS; 65.2% in the assay with PC-3 prostate; 25.9% with SK-MEL-5 melanoma. Moreover, the growth was 63.6% with UACC-62 melanoma; 60.6% with LOX IMVI melanoma; 98.8% in the assay on SK-MEL-28 melanoma; 72.9% in the assay on SK-MEL-2 melanoma; 75.2% with SN12C renal; 50.9% with UO-31 renal. In addition, the growth was 71.8% in the assay on TK-10 renal; 53.4% in the assay with ACHN renal; 49.6% with CAKI-1 renal; 55.6% with A498 renal; 53.5% in the assay with CCRF-CEM leukemia; 48.6% in the assay on MOLT-4 leukemia.
For the compound `COc1ccccc1N1C(=N)S/C(=C\c2ccc(OCc3ccccc3F)cc2)C1=O`, the growth in the assay on HT29 colon was 108%; in the assay with SNB-75 CNS it was 76%; in the assay on SNB-19 CNS it was 90.9%; in the assay with U251 CNS, 78.9%; with PC-3 prostate, 66.9%; in the assay with SK-MEL-5 melanoma it was 92.5%. Besides, the growth in the assay on UACC-62 melanoma was 63.7%; with LOX IMVI melanoma, 80.1%; with SK-MEL-28 melanoma it was 95%; in the assay with SK-MEL-2 melanoma, 82.7%; in the assay on SN12C renal, 80.7%; with UO-31 renal, 59.2%. In addition, the growth with TK-10 renal is 104%; in the assay on ACHN renal, 69.6%; with CAKI-1 renal, 81.6%; in the assay on A498 renal, 82%; with CCRF-CEM leukemia, 65.8%; with MOLT-4 leukemia, 53%. The growth with SR leukemia is 73.4%.
As to `NC(CCl)=NCCC[C@H](N)C(=O)O`, the growth in the assay on HT29 colon is 105%; with SNB-75 CNS it was 89.6%; in the assay on SNB-19 CNS, 97.3%; with U251 CNS, 97.4%; with PC-3 prostate, 76%; with SK-MEL-5 melanoma it was 93.1%. Moreover, the growth with UACC-62 melanoma is 91.5%; with LOX IMVI melanoma, 96.3%; in the assay with SK-MEL-28 melanoma, 107%; with SK-MEL-2 melanoma, 93.3%; in the assay with SN12C renal, 93.3%; in the assay with UO-31 renal it was 85.2%. Further, the growth in the assay on TK-10 renal was 96.7%; in the assay on ACHN renal, 105%; with CAKI-1 renal it was 97.2%; in the assay with A498 renal it was 102%; in the assay on CCRF-CEM leukemia, 94.6%; in the assay with MOLT-4 leukemia, 104%.

(Values after PubChem BioAssay (NCI).)
